# Results reported in PubChem BioAssay AID1159580 (chemical genetic matrix, 2015).
# The campaign covered roughly 5,500 compounds. About 2,000 (36%) were called active. Not shown: some 18% with an inconclusive outcome. Some of the results follow. Values without a mark were called inactive. No stated cut-off is given here; in the data, active means normalized growth mostly below about 0.91 (no sharp cut-off); inconclusive means no clear call, values can overlap the other calls; inactive means mostly above about 0.92.
# Test: chemical genetic growth profiling, strain panel (AID 1159580);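 further: tested at 20 µM; growth read once vehicle control cultures reached saturation at 30 °C; 1 = growth at the plate median or of vehicle wells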
# Settings: growth OD
smiles,measurement,setting,value
CC(=O)O[C@]1(C(C)=O)CCC2C3C=C(C)C4=CC(=O)CCC4(C)C3CCC21C (stereo partly specified),normalized growth,"S. cerevisiae deletion strains, locus YKL009W, strain mrt4, stronger effect = lower value",0.963
same,normalized growth,"S. cerevisiae deletion strains, locus YKL068W, stronger effect = lower value",0.98
same,normalized growth,"S. cerevisiae deletion strains, locus YKL085W, strain MDH1 (second series), stronger effect = lower value",0.908 (active)
same,normalized growth,"S. cerevisiae deletion strains, locus YKL085W, strain MDH1, stronger effect = lower value",0.908 (active)
same,normalized growth,"S. cerevisiae deletion strains, locus YKL160W, strain elf1, stronger effect = lower value",0.955
same,normalized growth,"S. cerevisiae deletion strains, locus YKL190W, strain CNB1, stronger effect = lower value",0.93
same,normalized growth,"S. cerevisiae deletion strains, locus YKR001C, strain vps1, stronger effect = lower value",0.81 (active)
same,normalized growth,"S. cerevisiae deletion strains, locus YKR026C, strain gcn3, stronger effect = lower value",0.976
same,normalized growth,"S. cerevisiae deletion strains, locus YKR091W, strain srl3, stronger effect = lower value",0.96
same,normalized growth,"S. cerevisiae deletion strains, locus YLL001W, strain dnm1, stronger effect = lower value",0.886 (active)
same,normalized growth,"S. cerevisiae deletion strains, locus YLL026W, stronger effect = lower value",0.941
same,normalized growth,"S. cerevisiae deletion strains, locus YLL041C, strain sdh2, stronger effect = lower value",0.969
same,normalized growth,"S. cerevisiae deletion strains, locus YLR027C, strain aat2, stronger effect = lower value",0.919 (active)
same,normalized growth,"S. cerevisiae deletion strains, locus YLR039C, strain RIC1, stronger effect = lower value",0.859
same,normalized growth,"S. cerevisiae deletion strains, locus YLR058C, strain SHM2, stronger effect = lower value",0.988
same,normalized growth,"S. cerevisiae deletion strains, locus YLR102C, strain apc9, stronger effect = lower value",0.979
same,normalized growth,"S. cerevisiae deletion strains, locus YLR113W, strain HOG1, stronger effect = lower value",0.949
same,normalized growth,"S. cerevisiae deletion strains, locus YLR221C, strain rsa3, stronger effect = lower value",0.957
same,normalized growth,"S. cerevisiae deletion strains, locus YLR258W, strain gsy2, stronger effect = lower value",0.956
same,normalized growth,"S. cerevisiae deletion strains, locus YLR262C, strain YPT6 (second series), stronger effect = lower value",0.699 (active)
same,normalized growth,"S. cerevisiae deletion strains, locus YLR262C, strain YPT6, stronger effect = lower value",0.859
same,normalized growth,"S. cerevisiae deletion strains, locus YLR268W, strain sec22, stronger effect = lower value",0.913
same,normalized growth,"S. cerevisiae deletion strains, locus YLR320W, strain mms22, stronger effect = lower value",0.864 (active)
same,normalized growth,"S. cerevisiae deletion strains, locus YLR330W, strain CHS5, stronger effect = lower value",0.964
same,normalized growth,"S. cerevisiae deletion strains, locus YLR342W, strain FKS1 (second series), stronger effect = lower value",0.759 (active)
same,normalized growth,"S. cerevisiae deletion strains, locus YLR342W, strain FKS1, stronger effect = lower value",0.768 (active)
same,normalized growth,"S. cerevisiae deletion strains, locus YLR357W, strain rsc2, stronger effect = lower value",0.953
same,normalized growth,"S. cerevisiae deletion strains, locus YLR370C, strain arc18, stronger effect = lower value",0.96
same,normalized growth,"S. cerevisiae deletion strains, locus YLR371W, strain rom2, stronger effect = lower value",0.984
same,normalized growth,"S. cerevisiae deletion strains, locus YLR384C, strain iki3, stronger effect = lower value",0.964
same,normalized growth,"S. cerevisiae deletion strains, locus YLR418C, strain cdc73, stronger effect = lower value",0.627 (active)
same,normalized growth,"S. cerevisiae deletion strains, locus YML016C, strain PPZ1, stronger effect = lower value",0.992
same,normalized growth,"S. cerevisiae deletion strains, locus YML032C, strain rad52, stronger effect = lower value",0.96
same,normalized growth,"S. cerevisiae deletion strains, locus YML120C, strain ndi1, stronger effect = lower value",0.906 (active)
same,normalized growth,"S. cerevisiae deletion strains, locus YML124C, strain tub3, stronger effect = lower value",0.976
same,normalized growth,"S. cerevisiae deletion strains, locus YMR058W, strain fet3, stronger effect = lower value",0.913
same,normalized growth,"S. cerevisiae deletion strains, locus YMR078C, strain ctf18, stronger effect = lower value",0.961
same,normalized growth,"S. cerevisiae deletion strains, locus YMR125W, strain sto1, stronger effect = lower value",0.995
same,normalized growth,"S. cerevisiae deletion strains, locus YMR129W, stronger effect = lower value",0.967
same,normalized growth,"S. cerevisiae deletion strains, locus YMR205C, strain PFK2, stronger effect = lower value",0.888
same,normalized growth,"S. cerevisiae deletion strains, locus YMR223W, strain ubp8, stronger effect = lower value",0.888 (active)
same,normalized growth,"S. cerevisiae deletion strains, locus YMR231W, strain pep5, stronger effect = lower value",0.967
same,normalized growth,"S. cerevisiae deletion strains, locus YMR263W, strain SAP30, stronger effect = lower value",0.922
same,normalized growth,"S. cerevisiae deletion strains, locus YMR307W, strain GAS1, stronger effect = lower value",0.817
same,normalized growth,"S. cerevisiae deletion strains, locus YNL067W, strain RPL9B, stronger effect = lower value",0.914
same,normalized growth,"S. cerevisiae deletion strains, locus YNL071W, strain lat1, stronger effect = lower value",0.822 (active)
same,normalized growth,"S. cerevisiae deletion strains, locus YNL128W, strain TEP1, stronger effect = lower value",0.98
same,normalized growth,"S. cerevisiae deletion strains, locus YNL153C, strain GIM3, stronger effect = lower value",0.929
same,normalized growth,"S. cerevisiae deletion strains, locus YNL183C, strain NPR1, stronger effect = lower value",0.939
same,normalized growth,"S. cerevisiae deletion strains, locus YNL209W, strain ssb2, stronger effect = lower value",0.985
same,normalized growth,"S. cerevisiae deletion strains, locus YNL233W, strain BNI4, stronger effect = lower value",0.862 (active)
same,normalized growth,"S. cerevisiae deletion strains, locus YNL248C, strain rpa49, stronger effect = lower value",0.958
same,normalized growth,"S. cerevisiae deletion strains, locus YNL250W, strain rad50, stronger effect = lower value",0.938
same,normalized growth,"S. cerevisiae deletion strains, locus YNL271C, strain bni1, stronger effect = lower value",0.949
same,normalized growth,"S. cerevisiae deletion strains, locus YNL298W, strain CLA4, stronger effect = lower value",0.966
same,normalized growth,"S. cerevisiae deletion strains, locus YNL307C, strain MCK1, stronger effect = lower value",0.714 (active)
same,normalized growth,"S. cerevisiae deletion strains, locus YNL322C, strain KRE1 (second series), stronger effect = lower value",0.972
same,normalized growth,"S. cerevisiae deletion strains, locus YNL322C, strain KRE1, stronger effect = lower value",0.983
same,normalized growth,"S. cerevisiae deletion strains, locus YNR049C, strain mso1, stronger effect = lower value",0.958
same,normalized growth,"S. cerevisiae deletion strains, locus YNR052C, strain pop2, stronger effect = lower value",0.99
same,normalized growth,"S. cerevisiae deletion strains, locus YOL006C, strain TOP1, stronger effect = lower value",0.85
same,normalized growth,"S. cerevisiae deletion strains, locus YOL012C, strain htz1",0.402
same,normalized growth,"S. cerevisiae deletion strains, locus YOL147C, strain pex11, stronger effect = lower value",0.981
same,normalized growth,"S. cerevisiae deletion strains, locus YOR001W, strain rrp6, stronger effect = lower value",0.947
same,normalized growth,"S. cerevisiae deletion strains, locus YOR061W, strain CKA2, stronger effect = lower value",0.977
same,normalized growth,"S. cerevisiae deletion strains, locus YOR069W, strain VPS5, stronger effect = lower value",0.998
same,normalized growth,"S. cerevisiae deletion strains, locus YOR070C, strain gyp1, stronger effect = lower value",0.967
same,normalized growth,"S. cerevisiae deletion strains, locus YOR080W, strain dia2, stronger effect = lower value",0.953
same,normalized growth,"S. cerevisiae deletion strains, locus YOR083W, strain WHI5, stronger effect = lower value",0.9
same,normalized growth,"S. cerevisiae deletion strains, locus YOR106W, strain vam3, stronger effect = lower value",0.877
same,normalized growth,"S. cerevisiae deletion strains, locus YOR136W, strain idh2, stronger effect = lower value",0.971
same,normalized growth,"S. cerevisiae deletion strains, locus YOR144C, strain elg1, stronger effect = lower value",0.985
same,normalized growth,"S. cerevisiae deletion strains, locus YOR184W, strain ser1, stronger effect = lower value",0.746 (active)
same,normalized growth,"S. cerevisiae deletion strains, locus YOR231W, strain MKK1, stronger effect = lower value",0.961
same,normalized growth,"S. cerevisiae deletion strains, locus YOR265W, strain rbl2, stronger effect = lower value",0.954
same,normalized growth,"S. cerevisiae deletion strains, locus YOR270C, strain vph1, stronger effect = lower value",0.718 (active)
same,normalized growth,"S. cerevisiae deletion strains, locus YOR290C, strain snf2, stronger effect = lower value",0.969
same,normalized growth,"S. cerevisiae deletion strains, locus YOR316C, strain cot1, stronger effect = lower value",0.979
same,normalized growth,"S. cerevisiae deletion strains, locus YPL051W, strain arl3, stronger effect = lower value",0.922
same,normalized growth,"S. cerevisiae deletion strains, locus YPL055C, strain LGE1, stronger effect = lower value",0.828
same,normalized growth,"S. cerevisiae deletion strains, locus YPL078C, strain atp4, stronger effect = lower value",0.855 (active)
same,normalized growth,"S. cerevisiae deletion strains, locus YPL106C, strain sse1, stronger effect = lower value",1.05
same,normalized growth,"S. cerevisiae deletion strains, locus YPL240C, strain hsp82, stronger effect = lower value",0.963
same,normalized growth,"S. cerevisiae deletion strains, locus YPL241C, strain CIN2, stronger effect = lower value",0.982
same,normalized growth,"S. cerevisiae deletion strains, locus YPL256C, strain CLN2, stronger effect = lower value",0.915
same,normalized growth,"S. cerevisiae deletion strains, locus YPR119W, strain clb2, stronger effect = lower value",0.983
same,normalized growth,"S. cerevisiae deletion strains, locus YPR141C, strain kar3, stronger effect = lower value",0.972
same,normalized growth,"S. cerevisiae deletion strains, locus YPR163C, strain tif3, stronger effect = lower value",0.983
same,normalized growth,"S. cerevisiae deletion strains, locus YPR167C, strain met16, stronger effect = lower value",0.977
same,normalized growth,"S. cerevisiae deletion strains, strain wtn01, stronger effect = lower value",0.881 (active)
same,normalized growth,"S. cerevisiae strains, strain wild type, stronger effect = lower value",0.88 (active)
